ALOX12 inhib: 12-hLO (ALOX12) enzyme inhibition | purified 12-hLO, xylenol orange hydroperoxide absorbance | Potency, µM (series often up to 57.1 µM), for the others: at the highest dose activity change, negative = inhibition, usual class: inhibitors | actives 0.12% (n = 150,000) | AID 1452; also: potency is read from the fitted curve at half-maximal effect; nearly all actives have a fitted effect of over 55% in size
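Lipoxygenase turnover measured by absorbance at 573 and 405 nm after Fe-XO development. Human 12hLO 150 nM, arachidonate 40 uM, pH 7.0 Hepes buffer with detergent; 15 min compound preincubation, 30 min reaction.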
PNC inhibitor: blocks assembly of the perinucleolar compartment. PC3M PTB-GFP, PNC prevalence imaging, 16 h; active compounds read low. activity change (PNC), negative = inhibition, % at 10 µM. actives 3.1% (n = 140,000);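 active = readout at or below -70, meaning at least 70% loss of cells showing the perinucleolar compartment, a nuclear body marking cancer cells; inconclusive = readout between -30 and a set limit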;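 also: plate controls were DMSO wells for no effect and camptothecin positive control wells for full effect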
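PC3M cells stably expressing PTB-GFP, 750–1000 cells/well, treated 16 h at 37 °C with compound (23 nl of library stock), in duplicate. After paraformaldehyde fixation and Hoechst stain, imaged at 20x; PNC prevalence scored by image analysis.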
IMPase cell inh: cell-permeable inhibitors of inositol monophosphatase (IMPase); inhibition (IP1 accumulation), % at 46.1 µM; CHO-M1 cells, IP1 accumulation, HTRF TR-FRET ratio; P97697; 120,000 tested, under 10 active; active = well fitted curve in the direction sought with a large enough effect in the signal ratio, not every such curve was filed as active; inconclusive = small, poorly fitted or top-dose-only effect, or a change in a side signal; inactive = no such curve, though single readings can be large or run the other way; the % refers to the signal ratio;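 also: cells stimulated with carbachol in lithium chloride buffer; plate controls were DMSO basal wells for no effect and reference inhibitor wells for full effect; higher means more IMPase inhibition seen as more IP1 and lower FRET ratio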
Target sequence (P97697 whole entry, looked up): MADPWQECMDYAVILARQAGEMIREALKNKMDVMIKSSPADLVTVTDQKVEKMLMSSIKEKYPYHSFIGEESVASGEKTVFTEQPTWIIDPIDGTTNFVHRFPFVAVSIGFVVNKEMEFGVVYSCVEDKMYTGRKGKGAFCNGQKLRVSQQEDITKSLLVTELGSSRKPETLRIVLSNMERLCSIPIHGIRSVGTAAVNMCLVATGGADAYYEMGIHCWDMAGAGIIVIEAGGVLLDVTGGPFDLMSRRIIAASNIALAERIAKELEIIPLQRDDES
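Elevated IP1 in lysates lowers TR-FRET signal (665/620 ratio and 620 channel reported). Cells were CHO-M1, given carbachol (50 uM as added) plus 50mM LiCl, pH 7.4, 30 min, 37C; compounds titrated up to 46 uM; AC50 by Hill equation.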
ALOX15B inhib: blocks human 15-lipoxygenase 2 activity. purified 15hLO-2, xylenol orange hydroperoxide absorbance. Potency, µM (titrated, usually from 57.1 µM), without a hit: at the top dose activity change, negative = inhibition, most hits filed as inhibitors. actives 0.56% (n = 110,000). AID 881; also: potency is read from the fitted curve at half-maximal effect; nearly all actives have a fitted effect of over 60% in size
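Purified human 15hLO-2 (50 nM) preincubated 15 min with compound, then 45 uM arachidonic acid for 90 min at RT in 25 mM Hepes pH 7.5, 0.01% Triton X-100. Hydroperoxide detected by Fe-xylenol orange; 573/405 nm absorbance ratio.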
An asterisk follows results filed as active; ? = inconclusive; / = not tested or not shown; [ ] = remark or other dose. Shown are actives, neighbours in structure and some others; about 3% of the full set was active somewhere. Unless noted, calls follow the shape of the dose curve; as a rule, active = well fitted curve in the direction sought with a large enough effect; inconclusive = small, poorly fitted or top-dose-only effect, or another doubt; inactive = no such curve, though single readings can be large; an effect the other way counts as inactive or inconclusive. Unless noted, % is scaled to controls: 0 for no effect and ±100 for the full control effect.

SMILES	ALOX12 inhib	PNC inhibitor	IMPase cell inh	ALOX15B inhib
c1ccc(-c2csc3ncn4nnnc4c23)cc1	0.9%	?	7.2	-0.7%
Cc1cc(C)c(NC(=O)C2C3/C=C\CCCCC32)c(C)c1 (configuration not stated)	7.7%	-15.4	3.4	-5.1%
COc1ccc2[nH]c(=O)c(CN(Cc3ccco3)C(c3nnnn3Cc3ccccc3)C(C)C)cc2c1 (configuration not stated)	-12.2%	-9.2	6.7	0.3%
Cc1ccc(-n2nnnc2SCC(=O)N2CCc3ccccc3C2)c(C)c1	-10.9%	?	-1.8	1.6%[2.29 µM]
CCN(c1cccc(C)c1)S(=O)(=O)c1ccc2[nH]c(=O)c(=O)[nH]c2c1	0.8%	-103.2*	-1.6	-1.9%
CC(=O)Nc1ccc(NC(=O)CN(C)CCC#N)cc1	-1.5%	?	-6.1	-4.1%
Cc1cc(Nc2ccccc2)n(-c2cccc(Cl)c2)n1	-4.1%	-95.6*	8.2	-10.1%
C=CCC1(O)CC(c2ccco2)NC(c2ccco2)C1CCC (configuration not stated)	-2.6%	54.5	4.0	-16.1%
CCN(CC)S(=O)(=O)c1cccc(C(=O)N2CC(O)CC2C(=O)OC)c1 (configuration not stated)	-0.2%	-23.1	7.3	-6.4%
Cc1ccc(S(=O)(=O)NNC(=O)C2CCN(Cc3ccccc3)CC2)cc1	-2.3%	-100.0*	16.0	/
N#Cc1c(-c2cccnc2)c2c([nH]c1=S)CCCC2	-18.6%	22.2	-4.8	20µM*
COc1cccc(C2=CC(c3cccc(OC)c3OC(F)F)n3nnnc3N2)c1 (configuration not stated)	5.6%	18.5	0.1	-0.5%
Cc1ccc(C)c(NC(=S)NNC(=O)c2csc3c2CCCC3)c1	?	-26.8	6.0	-3.7%
O=c1cc(-c2cccc(F)c2)[nH]c2ccccc12	-1.1%[0.00818 µM]	-91.5*	/	-0.2%[0.0915 µM]
CC1(C)CC(=O)N(c2ccccc2)C1(C)O (configuration not stated)	1.8%	-86.1*	-11.8	-2.6%
CCc1[nH]c(=O)c(C#N)c2c1CSC(C)(C)C2	4.2%	4.9	-3.3	/
Cc1ccc(-n2c(=O)c3sccc3n(Cc3cc(=O)n4cc(Cl)ccc4n3)c2=O)cc1F	-6.9%	-82.9*	4.9	/
N#Cc1c(NC(=S)NC(=O)c2ccccc2)sc2c1CCC2	-5.5%	-14.9	/	/
Cc1c(O)nc(SCC(=O)Nc2ccc3c4c(cccc24)CC3)n(-c2ccccc2)c1=O	-4.3%	-112.9*	/	/
COc1ccc(Oc2ncc3nc(-c4cn(C)c5ccccc45)c(=O)n(C)c3n2)cc1	/	/	/	4.4%
COCCOC(=O)c1[nH]c2c(c1C)C(=O)CC(c1ccc(N(C)C)cc1)C2 (configuration not stated)	0.3%	?	2.1	0.4%
COc1ccc(OC)c(N=C2C(=O)Nc3ccccc32)c1	3.9%	72.8	11.2	3.2%
CCCN(CCC)c1ccc(CC(=O)NC(C)Cc2ccccc2)cc1 (configuration not stated)	-5.4%	3.2	5.9	/
Cc1ccc(C)c(C(=N)c2ccccc2Cc2ccccc2)c1	-7.4%[11.4 µM]	/	/	10.9%[11.4 µM]
O=C(Nc1ccc(O)c2c(=O)cc(-c3ccccc3Cl)oc12)c1cccc(Cl)c1	-0.4%	-80.0*	/	/
SMILES	ALOX12 inhib	PNC inhibitor	IMPase cell inh	ALOX15B inhib
CC1=NN(c2ccccc2)C(=O)/C1=C/c1c(O)n(-c2ccc(F)c(Cl)c2)[nH]c1=O	-6.0%	-116.4*	/	/
O=C(O)C1CCCNC1 (configuration not stated)	-1.6%	-82.7*	/	/
CCCCNC(=S)N/N=C/c1ccc(OCC(=O)Nc2c(C)cc(C)cc2C)c(OC)c1	-5.1%	-81.9*	/	/
CCOCCCNS(=O)(=O)c1ccc2c(c1)CCN2C(=O)CC	0.1%	-109.7*	8.1	-9.2%
N=C(N)SCc1ccccn1	-4.7%	-91.0*	/	/
CCc1ccccc1NC(=O)CSc1nnc(-c2ccco2)n1N	0.6%	32.2	-9.7	-4.8%
COc1ccccc1N1C(=O)CC(Nc2ccc(N3CCOCC3)cc2)C1=O (configuration not stated)	?	-2.8	18.3	-6.5%
CCOc1ccc(C(=O)NC(=S)Nc2ccc(NC(=O)CC)cc2)cc1[N+](=O)[O-]	-18.0%	?	/	/
Cc1nc(NC(=S)NC(=O)c2ccccc2)sc1C(=O)N(C)C	-4.5%	16.3	0.6	-3.0%
COC(=O)c1c(-c2ccc(C(C)(C)C)cc2)csc1NC(=O)C1C2CCC(O2)C1C(=O)O (configuration not stated)	-3.8%	-98.3*	/	/
COCCNC(=O)CSCc1nc(-c2ccc(SC)cc2)oc1C	5.0%	-88.6*	-4.3	/
Cc1cc2c(cc1C)-c1nnc(-c3ccc4ccccc4n3)n1C(C)(C)C2	-2.1%	?	2.8	-3.4%

Screening results as filed in PubChem BioAssay.
